Results reported in publication PMC13423814.

Columns and labels:
[1] = target: 26S proteasome non-ATPase regulatory subunit 5 (UniProt Q16401)
Histone H2B type 1-L = Histone H2B type 1-L (UniProt Q99880)
[2] = target: Large ribosomal subunit protein eL28 (UniProt P46779)
Twinfilin-1 = Twinfilin-1 (UniProt Q12792)
[3] = target: Heterochromatin protein 1-binding protein 3 (UniProt Q5SSJ5)

Sequence of 26S proteasome non-ATPase regulatory subunit 5 (Q16401 whole entry): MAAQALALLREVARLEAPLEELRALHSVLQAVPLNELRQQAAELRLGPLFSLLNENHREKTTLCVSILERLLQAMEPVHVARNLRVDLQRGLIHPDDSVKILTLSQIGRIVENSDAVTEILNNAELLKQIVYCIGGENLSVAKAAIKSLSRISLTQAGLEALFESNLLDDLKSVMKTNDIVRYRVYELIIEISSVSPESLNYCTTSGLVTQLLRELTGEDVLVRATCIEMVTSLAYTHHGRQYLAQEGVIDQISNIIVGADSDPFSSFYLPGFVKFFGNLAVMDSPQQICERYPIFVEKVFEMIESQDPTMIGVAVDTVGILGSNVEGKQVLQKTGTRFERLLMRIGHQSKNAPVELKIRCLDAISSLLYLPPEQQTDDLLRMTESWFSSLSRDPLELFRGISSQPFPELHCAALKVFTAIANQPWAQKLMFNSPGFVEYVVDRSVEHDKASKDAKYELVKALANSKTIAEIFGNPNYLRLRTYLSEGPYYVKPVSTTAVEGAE
Sequence of 26S proteasome regulatory subunit 4, P62191 (P62191 whole entry): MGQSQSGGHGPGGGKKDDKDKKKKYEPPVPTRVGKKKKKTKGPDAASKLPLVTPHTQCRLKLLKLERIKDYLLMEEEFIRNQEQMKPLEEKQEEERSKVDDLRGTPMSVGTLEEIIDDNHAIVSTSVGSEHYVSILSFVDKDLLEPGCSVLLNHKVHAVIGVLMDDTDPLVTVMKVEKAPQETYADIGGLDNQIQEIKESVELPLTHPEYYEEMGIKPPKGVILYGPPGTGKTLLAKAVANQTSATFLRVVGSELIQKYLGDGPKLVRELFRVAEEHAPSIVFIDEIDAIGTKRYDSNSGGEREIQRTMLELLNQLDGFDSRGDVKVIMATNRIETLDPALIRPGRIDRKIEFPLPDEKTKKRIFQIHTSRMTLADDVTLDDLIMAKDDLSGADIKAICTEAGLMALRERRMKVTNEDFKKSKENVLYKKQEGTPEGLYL
Sequence of Histone H2A.V, Q71UI9 (Q71UI9 whole entry): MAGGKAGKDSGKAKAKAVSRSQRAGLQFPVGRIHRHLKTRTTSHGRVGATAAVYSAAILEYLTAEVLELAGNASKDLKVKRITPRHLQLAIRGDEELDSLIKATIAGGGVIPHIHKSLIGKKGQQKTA

## 26S proteasome regulatory subunit 4, P62191
[1]
  listed as a hit: yes

## Histone H2A.V, Q71UI9
Histone H2B type 1-L
  listed as a hit: yes

## Calmodulin-3, P0DP25
[2]
  listed as a hit: yes

## Actin, cytoplasmic 1, P60709
Twinfilin-1
  listed as a hit: yes

## Histone H4, P62805
[3]
  listed as a hit: yes
